“And” between values parts separate entries of the source, which are not always exact repeats. Identical values can stand only once. About 2,000 (36%) of roughly 5,500 compounds were called active. Not shown: some 18% with an inconclusive outcome. No stated cut-off is given here; in the data, active means normalized growth mostly below about 0.91 (no sharp cut-off); inconclusive means no clear call, values can overlap the other calls; inactive means mostly above about 0.92. This is one part of the list.
Assay: chemical genetic growth profiling, strain panel (AID 1159580);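 further: tested at 20 µM; growth read once vehicle control cultures reached saturation at 30 °C; 1 = growth at the plate median or of vehicle wells; lower values mean less growth of the strain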
Conditions: S. cerevisiae deletion strains, growth OD

Measured: normalized growth

CCC1(c2ccccc2)C(=O)NCNC1=O
inactive: locus YAL013W, strain DEP1, active compounds read low 1.01 | locus YAL021C, strain ccr4, active compounds read low 1 | locus YAL026C, strain drs2, active compounds read low 0.991 | locus YAL030W, strain snc1, active compounds read low 1.01 | locus YAL040C, strain CLN3, active compounds read low 0.982 | locus YBL061C, strain skt5, active compounds read low 1.01 | locus YBR009C, strain hhf1, active compounds read low 0.997 | locus YBR021W, strain FUR4, active compounds read low 1 | locus YBR023C, strain chs3, active compounds read low 1.01 | locus YBR171W, strain sec66, active compounds read low 0.991 | locus YBR229C, strain ROT2, active compounds read low 1 | locus YBR231C, strain swc5, active compounds read low 1 | locus YBR279W, strain paf1, active compounds read low 1.02 | locus YCL011C, strain gbp2, active compounds read low 0.978 | locus YCL016C, strain dcc1, active compounds read low 1.01 | locus YCL029C, strain bik1, active compounds read low 0.994 | locus YCL061C, strain MRC1 (second series), active compounds read low 0.993 | locus YCL061C, strain MRC1, active compounds read low 0.988 | locus YCL069W, strain vba3, active compounds read low 0.99 | locus YCR088W, strain abp1, active compounds read low 0.984 | locus YDL005C, strain med2, active compounds read low 1.01 | locus YDL035C, strain GPR1, active compounds read low 1.01 | locus YDL040C, strain nat1, active compounds read low 1.01 | locus YDL074C, strain BRE1, active compounds read low 1.01 | locus YDL101C, strain DUN1, active compounds read low 1.01 | locus YDL134C, strain PPH21, active compounds read low 0.998 | locus YDL185W, strain tfp1, active compounds read low 0.991 | locus YDL192W, strain arf1, active compounds read low 0.999 | locus YDR001C, strain nth1, active compounds read low 0.987 | locus YDR069C, strain doa4, active compounds read low 0.998 | locus YDR101C, strain arx1, active compounds read low 1.01 | locus YDR137W, strain rgp1, active compounds read low 1.02 | locus YDR150W, strain NUM1, active compounds read low 0.992 | locus YDR159W, strain sac3, active compounds read low 0.994 | locus YDR162C, strain NBP2, active compounds read low 1.01 | locus YDR195W, strain ref2 0.992 | locus YDR297W, strain sur2, active compounds read low 1.01 | locus YDR318W, strain mcm21, active compounds read low 1 | locus YDR334W, strain swr1, active compounds read low 1 | locus YDR335W, strain msn5, active compounds read low 1.01 | locus YDR363W, strain ESC2, active compounds read low 0.969 | locus YDR388W, active compounds read low 0.998 | locus YDR392W, strain spt3, active compounds read low 0.958 | locus YDR502C, strain sam2, active compounds read low 1 | locus YEL003W, strain gim4, active compounds read low 0.975 | locus YEL037C, strain rad23, active compounds read low 0.98 | locus YEL061C, strain CIN8 (second series), active compounds read low 0.982 | locus YEL061C, strain CIN8, active compounds read low 1 | locus YER002W, strain NOP16, active compounds read low 0.988 | locus YER015W, strain faa2, active compounds read low 0.99 | locus YER016W, strain bim1, active compounds read low 1 | locus YER110C, active compounds read low 1 | locus YER111C, strain swi4, active compounds read low 0.99 | locus YER155C, strain BEM2 (second series), active compounds read low 0.951 | locus YER155C, strain BEM2, active compounds read low 0.998 | locus YER167W, strain BCK2, active compounds read low 1 | locus YFR010W, strain ubp6, active compounds read low 1 | locus YGL078C, strain dbp3, active compounds read low 0.992 | locus YGL086W, strain mad1, active compounds read low 1 | locus YGL167C, strain pmr1, active compounds read low 1.01 | locus YGL173C, strain kem1, active compounds read low 1 | locus YGL227W, strain vid30, active compounds read low 0.98 | locus YGL240W, strain doc1, active compounds read low 0.997 | locus YGL248W, strain PDE1, active compounds read low 1 | locus YGL253W, strain hxk2, active compounds read low 1 | locus YGR078C, strain PAC10, active compounds read low 1.01 | locus YGR135W, strain pre9, active compounds read low 0.995 | locus YGR252W, strain gcn5, active compounds read low 0.987 | locus YHR013C, strain ard1, active compounds read low 1.01 | locus YHR027C, strain rpn1, active compounds read low 1.01 | locus YHR030C, strain SLT2, active compounds read low 1 and 1.02 | locus YHR079C, strain IRE1 (second series), active compounds read low 0.995 | locus YHR079C, strain IRE1, active compounds read low 0.993 | locus YHR094C, strain hxt1, active compounds read low 0.995 | locus YHR129C, strain ARP1, active compounds read low 1.01 | locus YHR142W, strain chs7, active compounds read low 1 | locus YHR200W, strain rpn10, active compounds read low 0.995 | locus YIL066C, strain RNR3, active compounds read low 1.01 | locus YIL073C, strain SPO22, active compounds read low 1 | locus YIL125W, strain kgd1, active compounds read low 1 | locus YIR030C, strain dcg1, active compounds read low 0.997 | locus YJL092W, strain hpr5, active compounds read low 0.975 | locus YJL095W, strain BCK1 (second series), active compounds read low 1.01 | locus YJL095W, strain BCK1, active compounds read low 1.01 and 1.02 | locus YJL115W, strain asf1, active compounds read low 0.988 | locus YJL129C, strain trk1, active compounds read low 0.967 | locus YJL134W, strain LCB3, active compounds read low 1.01 | locus YJL154C, strain vps35, active compounds read low 0.976 | locus YJL164C, strain tpk1, active compounds read low 1 | locus YJL166W, strain qcr8, active compounds read low 1.04 | locus YJL168C, strain set2, active compounds read low 0.996 | locus YJL187C, strain SWE1 (second series), active compounds read low 1.01 | locus YJL187C, strain SWE1, active compounds read low 1.02 | locus YJR043C, strain POL32, active compounds read low 1 | locus YJR066W, strain TOR1, active compounds read low 0.967

— PubChem BioAssay AID1159580 (chemical genetic matrix, 2015)
